Source: PubChem (National Center for Advancing Translational Sciences (NCATS))
Gal4-VP16 FLuc – Gal4-VP16 reporter inhibition counter-screen; Drosophila S2 Gal4-VP16 UAS-luciferase, luminescence, 20 h; Potency, µM (doses to about 53.6 µM), actives largely listed as inhibitors; actives 3.5% (n = 310,000); AID 2546;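 note: Gal4-VP16 expression switched on by copper sulfate through the metallothionein promoter; nearly all actives have a fitted effect of over 50% in size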
RORg inh – inhibitors of mouse ROR gamma transcriptional activity; Drosophila S2 Gal4-RORgamma UAS-luciferase reporter, 20 h; Potency, µM (doses to about 53.6 µM), actives largely listed as inhibitors; actives 5.4% (n = 310,000); AID 2551; note: nearly all actives have a fitted effect of over 60% in size
Target sequence (P51450 whole entry, looked up, the tested form may be a part): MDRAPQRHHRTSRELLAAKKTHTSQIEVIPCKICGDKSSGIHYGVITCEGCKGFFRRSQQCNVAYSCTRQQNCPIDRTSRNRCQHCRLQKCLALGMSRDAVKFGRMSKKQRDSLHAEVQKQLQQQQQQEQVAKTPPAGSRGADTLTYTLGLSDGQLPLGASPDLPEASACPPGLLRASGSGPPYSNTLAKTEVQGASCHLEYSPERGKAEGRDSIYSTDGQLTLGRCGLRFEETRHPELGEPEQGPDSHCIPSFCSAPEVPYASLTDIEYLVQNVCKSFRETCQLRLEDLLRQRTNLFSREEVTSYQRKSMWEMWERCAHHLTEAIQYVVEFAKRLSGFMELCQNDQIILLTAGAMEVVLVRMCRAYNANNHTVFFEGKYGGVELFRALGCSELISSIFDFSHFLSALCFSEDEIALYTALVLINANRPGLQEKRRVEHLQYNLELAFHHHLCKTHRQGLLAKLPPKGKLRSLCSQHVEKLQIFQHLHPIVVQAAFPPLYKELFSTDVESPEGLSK
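A Gal4/UAS one-hybrid system in insect cells: metallothionein-promoter Gal4–ROR gamma fusion plus Photinus luciferase reporter. Copper sulfate 700 uM final, 20 hr ambient incubation, luminescent detection after 10 min with reagent.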
ELG1 repair inh – blocks ELG1-dependent DNA repair in HEK293T cells. actives 2.3% (n = 330,000). Potency, µM (titrated, usually from 46.1 µM), most hits filed as inhibitors. HEK293T ELG1-luciferase reporter, luminescence, 16 h; DNA damage induced by 5-fluorouridine; note: nearly all actives have a fitted effect of over 55% in size
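Step one: seed 2,000 cells per well. Step two: pin-transfer compound or DMSO alongside 5-fluorouridine. Step three: incubate 16 hr, 37 °C, 5% CO2. Step four: add ONE-Glo, wait 30 min, read luminescence.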
B2AR arrestin – recruits beta-arrestin to the human beta2-adrenergic receptor; actives 0.02% (n = 330,000); Potency, µM (titrated, usually from 46.1 µM), hits mostly activators; P07550; beta-arrestin recruitment to beta2AR, cell-based reporter; note: nearly all actives have a fitted effect of over 65% in size
TSHR antagonist – antagonists of human thyroid stimulating hormone receptor. P16473. TSHR-expressing cells, TSH-stimulated cAMP HTRF, 2 h; active compounds read low. activity change, negative = inhibition, % at 11.5 µM. actives 0.2% (n = 330,000). AID 504810;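 active = activity change below a set negative limit, meaning inhibition stronger than a set level, cut at about -70% in these data; inconclusive = activity change between two set negative limits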
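Cell-based HTRF cAMP assay; TSHR cells + compound, TSH EC80 (4nM final), 2 h, 37 deg C. Lysis with anti-cAMP cryptate and cAMP-d2, 30 min RT, read 665/620 nm.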
Of the large screens only hits and unclear results are named; the others gave an inactive call. Most compounds without a hit are left out; they make up all but 7.5% or so of the library. Unless noted, calls come from the whole dose curve; as a rule, active = well fitted curve in the direction sought with a large enough effect; inconclusive = small, poorly fitted or top-dose-only effect, or another doubt; inactive = no such curve, though single readings can be large; an effect the other way counts as inactive or inconclusive.

C=C1C[C@@]23C[C@@]1(O)CC[C@@H]2[C@]12C=C[C@@H](O)[C@](C)(C(=O)O1)[C@@H]2[C@@H]3C(=O)O	none (no result: ELG1 repair inh, B2AR arrestin, TSHR antagonist)
CCNC(=S)N1CCCC(C(N)=O)C1 (centres undefined)	none
CCc1ccc(OCC(=O)NNC(=O)c2cnccn2)c(Br)c1	Gal4-VP16 FLuc 6.3µM, RORg inh inconclusive
CCN1CCN(c2ccc(S(=O)(=O)N3CCCCC3)cc2NC(=O)COc2ccc(Cl)c(C)c2)CC1	RORg inh 0.1µM, ELG1 repair inh 23µM
CCOc1ccc(N/C(=N/c2nc(C)cc(C)n2)NC(=O)CC)cc1	ELG1 repair inh 18µM
O=C(CSc1nc2ccccc2c(=O)[nH]1)Nc1ccc(N2CCOCC2)cc1	Gal4-VP16 FLuc inconclusive
CN(C(N)=S)c1ccccc1	none
C=CCNC(=S)Nc1ccc(Cl)cc1F	RORg inh 14.1µM, ELG1 repair inh inconclusive
CC(C)(C)OC(=O)n1cc(/C=N/NC(=O)c2ccco2)c2ccccc21	Gal4-VP16 FLuc inconclusive, RORg inh inconclusive, ELG1 repair inh inconclusive
COc1ccc(-c2ccc(=O)n(CC(=O)Nc3ccc4c(c3)OCCO4)n2)cc1	Gal4-VP16 FLuc inconclusive, RORg inh 11µM
Nc1ncnc2c1ncn2[C@@H]1O[C@H](CNC(=O)[C@@H]2CCN2)[C@@H](O)[C@H]1O	none (no result: Gal4-VP16 FLuc, RORg inh)
O=C(CCn1c(=S)[nH]c2cc3c(cc2c1=O)OCO3)NCc1ccccc1Cl	none
Cc1ccc(NC(=S)c2ccccc2)cc1	Gal4-VP16 FLuc inconclusive, RORg inh 11µM, ELG1 repair inh inconclusive
Cc1ccn2cc(C(=O)Nc3ccccc3N3CCOCC3)nc2c1	none
S=c1[nH]nc(Cc2noc3ccccc23)n1-c1ccccc1	RORg inh 10µM, ELG1 repair inh inconclusive
O=C(N=Nc1c(O)n(Cc2ccccc2)c2ccccc12)c1ccncc1	ELG1 repair inh 18.3µM
CCCC[C@H](NC(C)=O)C(=O)N[C@@H](CCC(=O)O)C(=O)N[C@@H](Cc1cnc[nH]1)C(=O)N[C@H](Cc1ccccc1)C(=O)N[C@@H](CCCN=C(N)N)C(=O)N[C@H](Cc1c[nH]c2ccccc12)C(=O)NCC(N)=O	none (no result: ELG1 repair inh, B2AR arrestin, TSHR antagonist)
O=C(O)/C=C/c1ccc(S(=O)(=O)Nc2ccc(OCc3ccccc3)cc2)cc1	none
Clc1ccc2nc(N3CCCCC3)[nH]c2c1	ELG1 repair inh inconclusive
CC1CCN(CCn2c(=S)[nH]c3cc4c(cc3c2=O)OCO4)CC1	none
Cc1cc(C)cc(N=C2NC(=O)/C(=C/c3cccs3)S2)c1	Gal4-VP16 FLuc 16µM, RORg inh inconclusive
COc1ccccc1/C=C/C(=O)Oc1cccc2cccnc12	Gal4-VP16 FLuc 5.6µM, RORg inh 3.2µM
Cc1ccc(NC(=O)CSc2nnc3ccc(-c4ccncc4)nn23)cc1	ELG1 repair inh 5.8µM (no result: Gal4-VP16 FLuc, RORg inh)
CCCCC(=O)Nc1ccc2c(c1)oc1ccccc12	ELG1 repair inh inconclusive
COc1cc(OC)cc(C(=O)NC(C(=O)Nc2ccc3c(c2)CCC3)C(C)C)c1 (centres undefined)	ELG1 repair inh 7.3µM (no result: Gal4-VP16 FLuc, RORg inh)
COc1ccccc1N(C)S(=O)(=O)c1ccc(C(=O)Nc2nccs2)cc1	ELG1 repair inh inconclusive (no result: Gal4-VP16 FLuc, RORg inh)
COc1ccccc1CCc1nnc(CCC(=O)NCCCOc2cccnc2)o1	RORg inh inconclusive
CC(=O)OC[C@@H]1O[C@@H](O/N=C2/C[C@@H](O)[C@@H](O)[C@@H]3[C@@H]4C(=O)N(Cc5ccc6c(c5)OCO6)C(=O)[C@H]4CC[C@H]23)[C@H](OC(C)=O)[C@H](OC(C)=O)[C@@H]1OC(C)=O	none (no result: ELG1 repair inh, B2AR arrestin, TSHR antagonist)
CC(=O)c1c(C)[nH]c(C(=O)OCC(=O)c2c(N)n(C)c(=O)n(C)c2=O)c1C	none
CCN(CC)C(=O)CSc1nc(C)cc(-c2cccs2)c1C#N	RORg inh 10µM
CCN1C(=O)[C@@H]2[C@H]3C(=CC[C@H]2C1=O)C(=O)[C@H]1OC1[C@H]3O (some centres undefined)	Gal4-VP16 FLuc inconclusive, RORg inh 2µM (no result: ELG1 repair inh, B2AR arrestin, TSHR antagonist)
COc1ccc(NC(=S)Nc2cccc3cnccc23)cc1	none
CC(C)(C)C1(O)CC(C(F)(F)F)=NN1C(=O)Cc1ccc([N+](=O)[O-])cc1 (centres undefined)	RORg inh inconclusive
COc1ccc2c(c1)O[C@@H](c1ccc3c(c1)OCO3)[C@H](OC(=O)NS(=O)(=O)c1ccc(C)cc1)C2=O	RORg inh inconclusive (no result: ELG1 repair inh, B2AR arrestin, TSHR antagonist)
